# In the supplement of paper PMC10037445:
# Whole data set: some 2,900 compounds, median “NF-kB SEAP reporter activity, fold change vs agonist alone” near 0.99, cut for the highest 2% near 2.6. This is one part of a sample in which the highest values are shown more often than they occur.
# Legend:
# RAW-Dual [1] = experiment: NF-kB SEAP reporter activity, fold change vs agonist alone; higher = enhanced NF-kB activity; settings: library stock concentration (final ~1000-fold dilution): 10 mM
# Outline: (§1)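 RAW-Dual macrophages (50,000 cells/well in DMEM, 384-well plates) received 50 nL of library stock by pin tool, then a PRR agonist 1 h later, and were kept at 37 °C, 5% CO2. After 20 hours, supernatant was read for IRF by QuantiLuc luminescence and for NF-κB by QuantiBlue absorbance at 620 nm. Reporter activity is fold change over agonist-alone wells. Cytotoxic wells had IncuCyte confluency below 70% of agonist controls in both mask sets.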
# RAW-Dual [2] = experiment: NF-kB SEAP reporter activity, fold change vs agonist alone; cytotoxicity flag (confluency mask): not cytotoxic; higher = enhanced NF-kB activity
# Outline: as §1
# RAW-Dual [3] = experiment: NF-kB SEAP reporter activity, fold change vs agonist alone; cytotoxicity flag (confluency mask): cytotoxic (confluency <70% of control); higher = enhanced NF-kB activity
# Outline: as §1
# [4] = cytotoxicity flag (confluency mask): not cytotoxic, agonist: Imiquimod (TLR7) […]
# [5] = cytotoxicity flag (confluency mask): not cytotoxic, agonist: MPLA (TLR4) […]
# [6] = agonist: ODN 1826 (TLR9) 0.5 ug/mL
# [7] = agonist: Pam2CSK4 (TLR2/6) 0.1 ug/mL
# [8] = agonist: Pam3CSK4 (TLR2/1) 0.1 ug/mL
smiles,measurement,setting,value
C=CC(=O)N1CC(Nc2ncnc3[nH]ccc23)CCC1C (centres undefined),NF-kB SEAP reporter activity,RAW-Dual [1]; [4],0.572
same,NF-kB SEAP reporter activity,RAW-Dual [1]; [5],0.785
C=CC(=O)N1CC(Nc2ncnc3[nH]ccc23)CCC1C (centres undefined) (library stock concentration (final ~1000-fold dilution): 10 mM),NF-kB SEAP reporter activity,RAW-Dual [2]; agonist: LPS (TLR4) 0.1 ug/mL,0.655
same,NF-kB SEAP reporter activity,RAW-Dual [2]; [6],0.682
same,NF-kB SEAP reporter activity,RAW-Dual [2]; [7],0.56
same,NF-kB SEAP reporter activity,RAW-Dual [2]; [8],0.738
CNCCC(Oc1cccc2ccccc12)c1cccs1 (centres undefined) (library stock concentration (final ~1000-fold dilution): 10 mM),NF-kB SEAP reporter activity,RAW-Dual [3]; agonist: LPS (TLR4) 0.1 ug/mL,1.1
same,NF-kB SEAP reporter activity,RAW-Dual [3]; [6],0.191
same,NF-kB SEAP reporter activity,RAW-Dual [3]; [7],0.797
same,NF-kB SEAP reporter activity,RAW-Dual [3]; [8],0.525
CNCCC(Oc1cccc2ccccc12)c1cccs1 (centres undefined),NF-kB SEAP reporter activity,"RAW-Dual [1]; cytotoxicity flag (confluency mask): cytotoxic (confluency <70% of control), agonist: MPLA (TLR4) […]",1.98
OCC1OC(c2ccc(Cl)c(Cc3ccc(OC4CCOC4)cc3)c2)C(O)C(O)C1O (centres undefined),NF-kB SEAP reporter activity,RAW-Dual [1]; [4],0.973
same,NF-kB SEAP reporter activity,RAW-Dual [1]; [5],1.06
OCC1OC(c2ccc(Cl)c(Cc3ccc(OC4CCOC4)cc3)c2)C(O)C(O)C1O (centres undefined) (library stock concentration (final ~1000-fold dilution): 10 mM),NF-kB SEAP reporter activity,RAW-Dual [2]; agonist: LPS (TLR4) 0.1 ug/mL,1.12
same,NF-kB SEAP reporter activity,RAW-Dual [2]; [6],1.07
same,NF-kB SEAP reporter activity,RAW-Dual [2]; [7],0.963
same,NF-kB SEAP reporter activity,RAW-Dual [2]; [8],0.983
COc1ccc(S(=O)(=O)NCc2ccc(C(=O)NCCc3ccc(Cl)cn3)cc2)cc1 (library stock concentration (final ~1000-fold dilution): 10 mM),NF-kB SEAP reporter activity,RAW-Dual [2]; agonist: LPS (TLR4) 0.1 ug/mL,1.36
same,NF-kB SEAP reporter activity,RAW-Dual [2]; [6],1.15
same,NF-kB SEAP reporter activity,RAW-Dual [2]; [7],0.849
same,NF-kB SEAP reporter activity,RAW-Dual [2]; [8],1.49
COc1ccc(S(=O)(=O)NCc2ccc(C(=O)NCCc3ccc(Cl)cn3)cc2)cc1,NF-kB SEAP reporter activity,RAW-Dual [1]; [4],0.318
same,NF-kB SEAP reporter activity,RAW-Dual [1]; [5],1.19
O=C(Nc1ncc([N+](=O)[O-])s1)c1ccccc1O,NF-kB SEAP reporter activity,RAW-Dual [1]; [5],0.945
COc1ccc(CNC(=O)Nc2ncc([N+](=O)[O-])s2)cc1 (library stock concentration (final ~1000-fold dilution): 10 mM),NF-kB SEAP reporter activity,RAW-Dual [2]; agonist: LPS (TLR4) 0.1 ug/mL,2.74
same,NF-kB SEAP reporter activity,RAW-Dual [2]; [6],1.64
same,NF-kB SEAP reporter activity,RAW-Dual [2]; [7],0.864
same,NF-kB SEAP reporter activity,RAW-Dual [2]; [8],1.32
COc1ccc(CNC(=O)Nc2ncc([N+](=O)[O-])s2)cc1,NF-kB SEAP reporter activity,RAW-Dual [1]; [4],1.2
same,NF-kB SEAP reporter activity,RAW-Dual [1]; [5],1.68
O=C(Nc1ncc([N+](=O)[O-])s1)c1ccccc1O (library stock concentration (final ~1000-fold dilution): 10 mM),NF-kB SEAP reporter activity,RAW-Dual [2]; agonist: LPS (TLR4) 0.1 ug/mL,0.954
same,NF-kB SEAP reporter activity,RAW-Dual [2]; [6],1.21
same,NF-kB SEAP reporter activity,RAW-Dual [2]; [7],0.573
same,NF-kB SEAP reporter activity,RAW-Dual [2]; [8],0.684
COCCOc1cnc2ccn(C(C)c3nnc4c(F)cc(-c5cnn(C)c5)cn34)c(=O)c2c1 (centres undefined) (library stock concentration (final ~1000-fold dilution): 10 mM),NF-kB SEAP reporter activity,RAW-Dual [2]; agonist: LPS (TLR4) 0.1 ug/mL,1.54
same,NF-kB SEAP reporter activity,RAW-Dual [2]; [6],1.11
same,NF-kB SEAP reporter activity,RAW-Dual [2]; [7],1.11
same,NF-kB SEAP reporter activity,RAW-Dual [2]; [8],1.13
COCCOc1cnc2ccn(C(C)c3nnc4c(F)cc(-c5cnn(C)c5)cn34)c(=O)c2c1 (centres undefined),NF-kB SEAP reporter activity,RAW-Dual [1]; [4],1.01
same,NF-kB SEAP reporter activity,RAW-Dual [1]; [5],1.01
CCCCCCCCCCCCCCCC(=O)OCC(O)C1OC(O)=C(O)C1=O (centres undefined),NF-kB SEAP reporter activity,RAW-Dual [1]; [4],0.898
same,NF-kB SEAP reporter activity,RAW-Dual [1]; [5],1.01
CCCCCCCCCCCCCCCC(=O)OCC(O)C1OC(O)=C(O)C1=O (centres undefined) (library stock concentration (final ~1000-fold dilution): 10 mM),NF-kB SEAP reporter activity,RAW-Dual [2]; agonist: LPS (TLR4) 0.1 ug/mL,1.15
same,NF-kB SEAP reporter activity,RAW-Dual [2]; [6],0.825
same,NF-kB SEAP reporter activity,RAW-Dual [2]; [7],0.949
same,NF-kB SEAP reporter activity,RAW-Dual [2]; [8],0.67
Cc1c[nH]c(-c2cnc(NCCNc3ccc(C#N)cn3)nc2-c2ccc(Cl)cc2Cl)n1 (library stock concentration (final ~1000-fold dilution): 10 mM),NF-kB SEAP reporter activity,RAW-Dual [2]; agonist: LPS (TLR4) 0.1 ug/mL,3.08
same,NF-kB SEAP reporter activity,RAW-Dual [2]; [6],2.65
same,NF-kB SEAP reporter activity,RAW-Dual [2]; [7],2.12
same,NF-kB SEAP reporter activity,RAW-Dual [2]; [8],2.9
Cc1c[nH]c(-c2cnc(NCCNc3ccc(C#N)cn3)nc2-c2ccc(Cl)cc2Cl)n1.Cl,NF-kB SEAP reporter activity,RAW-Dual [1]; [4],2.27
same,NF-kB SEAP reporter activity,RAW-Dual [1]; [5],2.2
Cc1c[nH]c(-c2cnc(NCCNc3ccc(C#N)cn3)nc2-c2ccc(Cl)cc2Cl)n1,NF-kB SEAP reporter activity,RAW-Dual [1]; [4],2.12
same,NF-kB SEAP reporter activity,RAW-Dual [1]; [5],2.19
Cc1c[nH]c(-c2cnc(NCCNc3ccc(C#N)cn3)nc2-c2ccc(Cl)cc2Cl)n1.Cl (library stock concentration (final ~1000-fold dilution): 10 mM),NF-kB SEAP reporter activity,RAW-Dual [2]; agonist: LPS (TLR4) 0.1 ug/mL,2.97
same,NF-kB SEAP reporter activity,RAW-Dual [2]; [6],2.78
same,NF-kB SEAP reporter activity,RAW-Dual [2]; [7],1.84
same,NF-kB SEAP reporter activity,RAW-Dual [2]; [8],3.48
CCOC(=O)Nc1ccc(NCc2ccc(F)cc2)nc1N.O=C(O)/C=C/C(=O)O (library stock concentration (final ~1000-fold dilution): 10 mM),NF-kB SEAP reporter activity,RAW-Dual [2]; agonist: LPS (TLR4) 0.1 ug/mL,1.03
same,NF-kB SEAP reporter activity,RAW-Dual [2]; [6],1.1
same,NF-kB SEAP reporter activity,RAW-Dual [2]; [7],0.993
same,NF-kB SEAP reporter activity,RAW-Dual [2]; [8],1.01
CCOC(=O)Nc1ccc(NCc2ccc(F)cc2)nc1N.O=C(O)/C=C/C(=O)O,NF-kB SEAP reporter activity,RAW-Dual [1]; [4],0.871
same,NF-kB SEAP reporter activity,RAW-Dual [1]; [5],1.23
CC(C)CN(CC(O)C(Cc1ccccc1)NC(=O)OC1COC2OCCC12)S(=O)(=O)c1ccc(N)cc1.CCO (centres undefined),NF-kB SEAP reporter activity,RAW-Dual [1]; [4],1.42
same,NF-kB SEAP reporter activity,RAW-Dual [1]; [5],1.49
CC(C)CN(CC(O)C(Cc1ccccc1)NC(=O)OC1COC2OCCC12)S(=O)(=O)c1ccc(N)cc1.CCO (centres undefined) (library stock concentration (final ~1000-fold dilution): 10 mM),NF-kB SEAP reporter activity,RAW-Dual [2]; agonist: LPS (TLR4) 0.1 ug/mL,1.78
same,NF-kB SEAP reporter activity,RAW-Dual [2]; [6],1.57
same,NF-kB SEAP reporter activity,RAW-Dual [2]; [7],1.42
same,NF-kB SEAP reporter activity,RAW-Dual [2]; [8],1.43
COc1ccc(Cn2c3ncnc4c(ncn4Cc4ccc(OC)cc4)c-3nc2=O)cc1 (library stock concentration (final ~1000-fold dilution): 10 mM),NF-kB SEAP reporter activity,RAW-Dual [2]; agonist: LPS (TLR4) 0.1 ug/mL,1.73
same,NF-kB SEAP reporter activity,RAW-Dual [2]; [6],1.45
same,NF-kB SEAP reporter activity,RAW-Dual [2]; [7],0.409
same,NF-kB SEAP reporter activity,RAW-Dual [2]; [8],0.8
